In all, about 320,000 compounds went through this assay and about 2,100 (0.66%) were called active. Roughly 53% stayed inconclusive and do not appear here. Calls follow the shape of the dose curve; as a rule, active = well fitted inhibition curve with a large enough effect in the signal ratio, with a control signal flat (not every such curve was filed as active); inconclusive = small, poorly fitted or top-dose-only effect, or effect the other way, or a change in a side signal; inactive = flat fitted curve, though single readings scatter; the % refers to the signal ratio. The full list was thinned out, with actives kept by preference.
Potency is read from the fitted curve at half-maximal effect.

This experiment is described as follows: qHTS Assay for Lipid Storage Modulators in Drosophila S3 Cells.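 As to cell number change: cells counted by Cell Tracker Red CMTPX staining in the red channel.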 As to lipid storage change, negative = inhibition: % is scaled to controls: 0 for no effect and ±100 for the full control effect. The settings on record: BODIPY lipid droplet fluorescence, 18-24 h, cells fed with added oleic acid; cell number change: measured here: cell count max response; series mostly up to 46.1 µM. The procedure, abridged: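 Laser-scanning cytometry quantifies lipid droplet accumulation (500–530 nm total intensity; droplet/cell object ratio) in oleic acid-fed (400 uM added) Drosophila S3 cells treated with a concentration series. 20 uM Triacsin C defined 100% inhibition.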
In the case of `COC(=O)c1c(SCC(=O)Nc2ccc(C)cc2)nc(=O)[nH]c1C`, the Potency result was “inactive” and the cell number change turned out to be 11%. In the same order, the values of `Cc1cc(OCC(O)CNC(C)(C)C)ccc1Cl` (stereo not drawn) are “inactive” and 3.23%.

For the compound `CCCn1c(SCCN2CCOCC2)nc2c1c(=O)n(C)c(=O)n2C`, the Potency entry is “inactive”.

With `COc1ccc(N2CCN(CC(=O)c3ccc(Cl)cc3)CC2)cc1`, the Potency was 6.51 µM (active).

Take `CCCN(CCC)CCCNC(=O)C1CCC(CNS(=O)(=O)c2cccc3nsnc23)CC1` (stereo not drawn): the Potency result was “inactive” and the cell number change worked out at -15%. In the same order, the values of `CN(Cc1c(C(=O)N/N=C/c2c(F)cccc2Cl)nnn1-c1nonc1N)c1ccccc1` are “inactive” and 8.36%. Take `CCn1c(=O)c(C(=O)NCc2ccccc2OC)c(O)c2ccccc21`: the Potency result was “inactive” and the cell number change was 3.38%. The matching figures for `Cc1ccc(NC(=O)c2cccnc2)cc1S(=O)(=O)N(C)C`: “inactive” and 5.29%. In the same order, the values of `COc1ccc(S(=O)(=O)Nc2ccccc2C(=O)N2CCOCC2)cc1C` are “inactive” and -5.26%.

Turning to `O=C(Nc1cccc(Cl)c1)c1cc2c(=O)n3ccccc3nc2s1`, the Potency entry is “inactive” and the cell number change turned out to be 1.29%.

On to `Fc1cnc(N2CCOCC2)nc1N1CCc2ccccc21`, for which the Potency entry is “inactive” and the cell number change stood at -10.6%. With `O=C(NCc1nnc(SCC(=O)N2CCc3ccccc32)o1)c1cccs1`, the Potency entry was “inactive” and the cell number change is -1.06%. In the same order, the values of `CN(CCOc1ccccc1Cl)Cc1ccccc1` are 23.1 µM (active) and -8.5%. Take `Cc1c(C(=O)NCCSCc2ccccc2)cccc1[N+](=O)[O-]`: the Potency entry was “inactive” and the cell number change turned out to be -1.45%. In the case of `COC(=O)c1ccc(-c2ccc(/C=N/N3C(=O)C4C5C=CC(C6CC56)C4C3=O)o2)cc1` (stereo not drawn), the Potency is 20.6 µM (active) and the cell number change was 4.78%.

On to `C=CCn1cccc(C(=O)Nc2ccc(SC)cc2)c1=O`, for which the Potency was 4.11 µM (active) and the cell number change was determined as 16.6%. The matching figures for `Cc1cc(OCC(=O)NCc2nc(-c3ccccc3)no2)c(C)cc1Br`: “inactive” and 8.52%. In the same order, the values of `O=C(c1ccc(C#CC2(O)CCCCC2)cc1)N1CCOCC1` are “inactive” and 5.75%. In the same order, the values of `CCOC(=O)c1cccc(NC(=O)c2ccc(NC(=O)C3CCCO3)cc2)c1` (stereo not drawn) are 14.6 µM (active) and -4.84%. As to `Oc1c(N=Nc2ccc(F)cc2)ccc2ccccc12`, the Potency is 4.11 µM (active) and the cell number change is -26.4%. The matching figures for `CN(C)c1ccc(C=NCCC2(c3ccccc3)CCOC(C)(C)C2)cc1` (stereo not drawn): “inactive” and -6.59%. Take `CNC(=O)C(=O)Nc1cc2c3c(c1)CCN3C(=O)CC2`: the Potency entry was “inactive”.

For the compound `CCn1c(SCc2cc(=O)n3ccsc3n2)nc2ccccc21`, the Potency entry was “inactive” and the cell number change was determined as 0.881%. The matching figures for `COc1ccc(Br)cc1CNC(=O)CCC(=O)n1nc(C)c2ccccc21`: “inactive” and -11.3%. The matching figures for `CS(=O)(=O)c1cccc(C(=O)Nc2ccc(-c3nc4ccccc4[nH]3)cc2)c1`: “inactive” and 86.3%. In the same order, the values of `O=C(O)CC12CC3CC(C1)CC(n1ncc(NCc4ccc5c(c4)OCO5)c(Cl)c1=O)(C3)C2` are “inactive” and 16.3%.

Turning to `COC(=O)C(C)Sc1n[nH]c(=S)s1` (stereo not drawn), the Potency was 18.4 µM (active) and the cell number change was 12.5%. The matching figures for `CCN(CC(=O)Nc1ccccc1OC)C(=O)C1CCC1`: “inactive” and 0.934%.

Take `S=C(NCCc1ccccc1)NN=C1CCCCCC1`: the Potency entry was “inactive” and the cell number change came to -23.7%. In the same order, the values of `Cc1cc(C)nc(SCc2ccc([N+](=O)[O-])cc2)n1` are “inactive” and -8.5%. The matching figures for `Cc1nc(Cl)sc1C(=O)Nc1ccc(C(C)(C)C)cc1`: 7.31 µM (active) and 1.1%. The matching figures for `O=C(CCN1C(=O)S/C(=C\c2ccccc2)C1=O)NC1CCS(=O)(=O)C1` (stereo not drawn): “inactive” and -15.9%. For `CCCCN(c1ccccc1)S(=O)(=O)c1cccc2cccnc12`, the Potency entry is “inactive”. As to `Cc1cc(=O)oc2c(C)c(OCC(=O)NCCCN3CCCC3=O)ccc12`, the Potency result was “inactive” and the cell number change was -21.7%. On to `Cc1nn(C(C)CC(=O)O)c(C)c1C` (stereo not drawn), for which the Potency is 23.1 µM (active). `COc1ccccc1NC(=O)COC(=O)CCn1c(C)csc1=O`: the cell number change is -23.2% and the lipid storage change, negative = inhibition was 22.3% [at 0.0737 µM] (inactive).

For the compound `CCC(C)n1[nH]c(=O)cc1N` (stereo not drawn), the Potency result is “inactive” and the cell number change is 5.9%. With `O=C(CS(=O)CC(=O)N(CC(=O)NC1CCCC1)c1ccc2c(c1)OCCO2)Nc1ccc(F)cc1` (stereo not drawn), the Potency result is “inactive” and the cell number change is 11.4%. With `N#C/C(=C\c1ccc([N+](=O)[O-])o1)c1nc2ccccc2[nH]1`, the Potency was 4.11 µM (active) and the cell number change was -21.1%. In the case of `Nc1c(/C=C2/C=CC(=O)C(O)=C2)c(=O)nc2sc(CC(=O)N3CCCCC3)nn12`, the Potency result was “inactive” and the cell number change came out at -19.8%. Turning to `Cc1cc2c(cc1S(=O)(=O)NCc1ccccc1)n(C)c(=O)c(=O)n2C`, the Potency result is “inactive” and the cell number change is -17.3%. The matching figures for `O=C(C1CCN(S(=O)(=O)c2ccccc2F)CC1)N1CCN(Cc2ccc3c(c2)OCO3)CC1`: “inactive” and -10.8%. In the same order, the values of `COc1ccccc1NC(=O)Nc1ccc(Br)cn1` are “inactive” and -23.3%. The matching figures for `CNC(=S)NNC(=O)Cn1ccc(C)n1`: “inactive” and -2.68%. Take `COc1ccc(C(C)=O)cc1COC(=O)c1cnc(C)cn1`: the Potency result is “inactive” and the cell number change turned out to be 5.96%. Consider `COc1cccc(N2CCN(c3ccc4nnc(CCC(=O)Nc5cccc(C(C)=O)c5)n4n3)CC2)c1`, for which the Potency result was “inactive” and the cell number change came to -9.88%. `Cc1c(Cl)cccc1NC(=O)CCCCCN1C(=O)CCC1=O`: the Potency result was “inactive”. On to `CCOC(=O)c1cc2c(=O)n3cccc(C)c3nc2n(CCCOC)c1=NC(=O)c1cccnc1`, for which the Potency entry was “inactive” and the cell number change turned out to be -8.27%. With `CCOC(=O)c1[nH]ncc1CN1CCCC(C(=O)c2ccc(SC)cc2)C1` (stereo not drawn), the Potency entry was “inactive” and the cell number change was 0.969%. In the same order, the values of `CC1(C)C(C=C(Cl)Cl)C1C(=O)N(Cc1ccccc1Cl)C1CCS(=O)(=O)C1` (stereo not drawn) are “inactive” and -19.9%. The matching figures for `CC(C)(CNS(=O)(=O)c1ccc(F)cc1)CNS(=O)(=O)c1ccc(F)cc1`: “inactive” and 6.92%. For `O=C1N=C(N2CCN(c3cccc4ccccc34)CC2)S/C1=C/c1cccs1`, the Potency result was “inactive”. Take `CC(C)NC(=O)c1cc2c(C(F)(F)F)nn(C)c2s1`: the Potency entry was “inactive” and the cell number change worked out at -21.4%. In the same order, the values of `CC(C)=C1C2CCC1C(C(=O)Nc1cc(C)cc(C)c1)C2C(=O)O` (stereo not drawn) are “inactive” and 13.2%. The matching figures for `Cc1nn(Cc2ccc(Cl)cc2)c(C)c1NC(=O)C(c1ccccc1)c1ccccc1`: 23.1 µM (active) and -18.5%.

Consider `CC(C)(C)OC(=O)N1CCC[C@H]1c1nnc(SCc2ccccc2)o1`, for which the Potency result is “inactive” and the cell number change is 10.4%. The matching figures for `CCOC(=O)CSc1ncnc2c1cnn2-c1ccc(Cl)cc1`: 0.184 µM (active) and 4.64%. On to `O=C(Nc1ccc2oc(-c3cccnc3)nc2c1)c1ccc([N+](=O)[O-])o1`, for which the Potency is 3.66 µM (active) and the cell number change was -27.4%.

For `CN(C(=O)CCn1c(=S)oc2ccccc21)c1ccc(F)cc1`, the Potency result is “inactive” and the cell number change is 7.52%. Regarding `Cc1cc(C(c2nnnn2Cc2ccccc2)N2CCOCC2)c(C)n1-c1ccc2c(c1)OCO2` (stereo not drawn), the Potency result is “inactive” and the cell number change came out at -6.63%.

These data come from PubChem BioAssay AID2685 (National Center for Advancing Translational Sciences (NCATS), 2010).
